The values below come from PubChem BioAssay AID588690 (Broad Institute, 2011).

Each structure is given as a SMILES string. The whole screen tested about 2,400 compounds, of which fewer than 10 were called active. Inconclusive results (about 1%) are left out.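 How the source made its calls: active means highest replicate activation at or above 34% and every replicate reaching that threshold; inconclusive means meets only one of the two criteria; inactive means meets neither criterion.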 A selection follows.

In the assay the target is Protein FosB (Mus musculus) (UniProt P13346). In words: enhancers of delta FosB homodimer–AP-1 oligo binding – biochemical, fluorescence polarization, TAMRA-CDK5 oligo, cherry-picked samples, confirmation (AID 588690).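 Further: higher polarization means more probe DNA bound by delta FosB.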 Particulars: purified delta FosB, at 24.9 µM, hits give high values, normalised: neutral wells 0, positive control 100.
Protein FosB (Mus musculus), sequence (P13346 whole entry, looked up): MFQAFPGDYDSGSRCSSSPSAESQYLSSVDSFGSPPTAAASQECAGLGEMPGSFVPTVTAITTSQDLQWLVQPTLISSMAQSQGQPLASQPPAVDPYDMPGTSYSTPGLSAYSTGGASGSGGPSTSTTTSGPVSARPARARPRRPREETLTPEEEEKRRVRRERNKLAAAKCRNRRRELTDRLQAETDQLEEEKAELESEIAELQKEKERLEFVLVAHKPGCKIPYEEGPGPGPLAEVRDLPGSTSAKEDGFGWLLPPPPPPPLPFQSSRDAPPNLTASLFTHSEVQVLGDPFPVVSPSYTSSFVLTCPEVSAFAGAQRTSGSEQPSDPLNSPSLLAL
As for `CN(C)CCN(C(=O)CN1C(=O)c2ccccc2C1=O)c1nc2cc3c(cc2s1)OCCO3`, the activation is 0.813% (inactive). For the compound `Cc1ccc(NC(=O)COc2ccc(/C=C3/NC(=O)NC3=O)cc2)cc1`, the activation was 2.85% (inactive). Turning to `O=C(Nc1cccnc1Cl)c1cc(-c2ccccc2O)on1`, the activation was -0.741% (inactive).

As to `CCOC(=O)C1=C(O)/C(=C/c2ccc(OCC(=O)Nc3ccc(C)cc3)cc2)N=C1C`, the activation is 3.13% (inactive). With `c1ccc(C[C@H]2CNCCN2CCC23CC4CC(CC(C4)C2)C3)cc1`, the activation is 2.28% (inactive).

As to `COc1ccc(CNC(=O)c2nnn(CC(=O)Nc3cc(C)cc(C)c3)c2N)cc1`, the activation was 3.37% (inactive).

Regarding `Cc1ccc(S(=O)(=O)N2CCC(Oc3ccc(-n4cnnn4)cc3)CC2)cc1`, the activation is -4.91% (inactive). As for `Cn1cccc1/C=C1\SC(=O)N(CC(=O)Nc2ccc(F)cc2)C1=O`, the activation was 0.105% (inactive). As for `COc1ccc(/C=C/C(=O)OCC(=O)N2CCN(S(=O)(=O)c3ccc(C)cc3C)CC2)cc1OC`, the activation is -0.0445% (inactive).

Take `O=C(Cn1nnc(-c2ccc3c(c2)OCO3)n1)NCc1ccco1`: the activation is -2.21% (inactive). On to `Nc1nc(SCC(=O)Nc2cc(C(F)(F)F)ccc2Cl)[nH]c(=O)c1NC(=O)c1ccco1`, for which the activation is -8.35% (inactive). In the case of `O=C(N/N=C/c1cccc(Br)c1)c1ccc(N2CCCC2=O)cc1`, the activation was 3.06% (inactive). The result for `Nc1ccc(C(=O)OCC(=O)NC2CCCc3ccccc32)cc1[N+](=O)[O-]` (centres undefined) reads 0.712% (inactive); that for `COc1ccc(Br)cc1C(=O)NC(=S)Nc1cc(-c2nc3ccccc3[nH]2)ccc1C`, -0.0125% (inactive). Take `COc1cccc(OCc2cc(/C=N/NC(=O)c3nc(Cl)c(Cl)c(N)c3Cl)ccc2OC)c1`: the activation is 1.13% (inactive).

Take `Cc1cc(C)c2nc3nc(C)cc(C)c3c(N)c2c1`: the activation is 0.483% (inactive). In the case of `O=C(Nc1ccccc1)Nc1nnc(COc2ccccc2F)s1`, the activation is -9.71% (inactive). With `Cc1ccc(OCC(=O)Nc2ccccc2C(=O)NC2CC2)cc1C` the figure was 1.23% (inactive). Take `COc1ccc(-c2cc(=O)c3c(O)cc(O[C@@H]4O[C@H](CO[C@@H]5O[C@@H](C)[C@H](O)[C@@H](O)[C@H]5O)[C@@H](O)[C@H](O)[C@H]4O)cc3o2)cc1O`: the activation was 0.468% (inactive).

`O=C(Nc1ccc(S(=O)(=O)N2CCc3ccccc3C2)cc1)c1ccccc1`: the activation was 6.54% (inactive). As to `NC(N)=Nc1nc2ccc(Br)cc2c(=O)[nH]1`, the activation is -0.0365% (inactive). In the case of `Cc1cc(NC(=O)Nc2c[nH]c(=O)[nH]c2=O)ccc1Br`, the activation is 7.25% (inactive). On to `CCN1CCN(c2cc3nc(C)n(Cc4ccccc4)c(=O)c3cc2NC(=O)c2ccccc2F)CC1`, for which the activation was 3.66% (inactive). With `C=CCn1c(=NC(=O)c2ccc(S(=O)(=O)N3CCCC3)cc2)sc2cc(NC(C)=O)ccc21`, the activation is 2.06% (inactive).

In the case of `CS(=O)(=O)c1ccc(-c2nnn(CC(=O)Nc3ccc4c(c3)OCCO4)n2)cc1`, the activation was 2.96% (inactive). For the compound `CC(=O)Nc1ccc(NC(=O)COc2ccccc2C(=O)Nc2cccc(Cl)c2Cl)cc1`, the activation was -3.31% (inactive). Take `Cn1c(=O)oc2cc(S(=O)(=O)N3CCC(C(=O)Nc4ccc(OC(F)(F)F)cc4)CC3)ccc21`: the activation is 3.32% (inactive).

Take `Cc1ccc(C(=O)NNC(=O)c2cc3cc4ccccc4nc3s2)cc1`: the activation is -0.255% (inactive). As for `CN(CC(=O)Nc1ccc(Cl)cc1)C(=O)CNC(=O)c1ccc2ccccc2c1`, the activation was 6.82% (inactive). As to `C#CCOCCOCCOCCNc1nc(N2CCN(C(=O)C([C@@H](C)O)n3cc([C@@H](N)CCCCN)nn3)CC2)nc(N2CCN(C(=O)[C@H](CCCCN)n3cc(CN)nn3)CC2)n1` (some centres undefined), the activation is -0.353% (inactive). With `Cc1nn(Cc2ccc(Cl)cc2)c(Cl)c1/C=N/NC(=O)CNc1ccccc1F`, the activation is 1.57% (inactive).

As to `Cc1ccc(C)c(NC(=O)C(OC(=O)c2ccc(C)s2)c2ccccc2)c1` (centres undefined), the activation is -0.981% (inactive).

On to `Nc1nc(COC(=O)CCC(=O)c2ccc(Cl)cc2)nc(Nc2ccccc2)n1`, for which the activation was 0.207% (inactive).

For the compound `COc1ccc(Cn2c(=S)[nH]c3cc(C(=O)N4CCCCC4)ccc3c2=O)cc1`, the activation is -2.01% (inactive). As for `COc1ccc(-c2cc(=O)oc3cc(OC(C)C(=O)Nc4ccc(CN5CCOCC5)cc4)ccc23)cc1` (centres undefined), the activation is 0.361% (inactive). For the compound `Cc1cc(NC(=O)CSc2nc3cc(Cl)ccc3c(=O)n2Cc2ccco2)no1`, the activation was 3.74% (inactive). With `O=C(Nc1nc(-c2ccc(-c3ccccc3)cc2)cs1)c1cnccn1`, the activation is 5.91% (inactive). Take `O=C(Cn1nnc(-c2ccccc2)n1)NCc1ccc2c(c1)OCO2`: the activation was 5.36% (inactive). As for `Cc1sc2ncnc(N3CCC(C(=O)Nc4nc5ccc(Cl)cc5s4)CC3)c2c1C`, the activation was 5.08% (inactive). In the case of `CC(Sc1nc(-c2ccccc2)cc(C(F)(F)F)n1)C(=O)Nc1ccc2c(c1)OCO2` (centres undefined), the activation is 0.405% (inactive). Consider `COc1ccc2nc(/N=C(\N)NC(=O)Nc3ccccc3)nc(C)c2c1`, for which the activation was -5.43% (inactive). `COc1ccc(-n2c(SCC(=O)Nc3sc4c(c3C#N)CCCC4)nnc2-c2ccc(O)cc2)cc1`: the activation is 2.22% (inactive). Consider `O=C(Cc1nc2ccccc2[nH]c1=O)c1ccc(Cl)cc1`, for which the activation is 3.64% (inactive). Turning to `CCCCNC(=O)C(C)N(CCN(C)C)C(=O)CCCCCN1C(=O)NC(c2ccc(Cl)cc2)C(C(=O)OCc2ccccc2)=C1C` (centres undefined), the activation was 3.97% (inactive). With `O=C(/C=C/c1ccc(F)cc1)NCCNC(=O)/C=C/c1ccc(F)cc1` the figure was 5% (inactive). With `COc1cccc(CNC(=O)c2nnn(CC(=O)Nc3cc(C)ccc3C)c2N)c1`, the activation was 0.657% (inactive). For `CC(=O)Nc1ccc(NC(=O)C(NS(=O)(=O)c2ccc3c(c2)OCCO3)C(C)C)cc1` (centres undefined), the activation is 2.35% (inactive).

Regarding `COc1ccc(NS(=O)(=O)c2ccc(NC(=O)c3ccc(N(C)S(C)(=O)=O)cc3)cc2)cc1`, the activation was -1.03% (inactive). As for `O=C(Nc1ccc2ccccc2c1)/C(=C/c1cccc(Br)c1)NC(=O)c1ccco1`, the activation is 5.71% (inactive).
